PKM2 activator: PKM2 (human) enzyme activation; P14618; purified PKM2, Kinase-Glo ATP luminescence, activation; response scale: 0% is enzyme alone, no compound; Potency, µM (series often up to 57.5 µM), actives largely listed as activators; 260,000 compounds, 0.34% hits; AID 1631; note: nearly all actives have a fitted effect of over 55% in size
Target sequence (P14618 whole entry, looked up): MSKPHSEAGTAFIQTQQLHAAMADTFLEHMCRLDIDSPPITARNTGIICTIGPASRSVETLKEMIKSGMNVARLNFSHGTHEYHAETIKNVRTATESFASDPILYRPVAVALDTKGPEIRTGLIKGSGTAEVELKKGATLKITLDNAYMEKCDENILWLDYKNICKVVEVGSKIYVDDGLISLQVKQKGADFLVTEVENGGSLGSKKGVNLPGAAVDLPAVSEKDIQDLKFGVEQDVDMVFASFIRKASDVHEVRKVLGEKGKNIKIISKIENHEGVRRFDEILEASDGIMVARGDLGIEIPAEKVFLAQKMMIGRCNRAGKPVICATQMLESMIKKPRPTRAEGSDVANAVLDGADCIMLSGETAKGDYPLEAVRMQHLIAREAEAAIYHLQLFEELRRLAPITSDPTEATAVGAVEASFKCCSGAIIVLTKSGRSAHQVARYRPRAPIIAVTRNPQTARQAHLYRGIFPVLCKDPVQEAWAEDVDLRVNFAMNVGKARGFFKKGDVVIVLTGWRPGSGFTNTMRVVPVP
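hPK-M2, >95% pure; 0.1 mM ADP / 0.5 mM PEP final; imidazole pH7.2 buffer w/ 7 mM MgCl2, 50 mM KCl; 1 h RT; Kinase-Glo lum. Intermediate enzyme activity for dual inhibitor/activator qHTS.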
IL2 activator: IL-2 activation | activation, % (series mostly up to about 46 µM) | IL-2 activation reporter assay, cell-based qHTS; stimulated with anti-CD3/CD4/CD28 beads; in transgenic mouse T cells | 360,000 compounds, 0.065% hits; in the data active = activation above about 50%; inconclusive = mostly about 30% to 49%
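Using fluorescent plate cytometry, EGFP and DsRed are detected in transgenic mouse T cells stimulated 18 h at 37 degrees C with antibody-coated beads after 60 min compound pretreatment.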
S-ASM inh: inhibitors of human secretory acid sphingomyelinase; P17405; placental ASM, HMU-PC fluorogenic substrate, 60 min; Potency, µM (doses to about 57.5 µM), most hits filed as inhibitors; 340,000 compounds, 0.006% hits
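Human placenta-derived ASM preincubated with compound 10 min at room temperature, then reacted with 9 uM (final) fluorogenic HMU-PC substrate for 60 min at 37 C. Stop solution raises pH to 10; fluorescence read at Ex 386/Em 447 nm.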
Each line names hits and unclear results; the compound was inactive in the other large screens. Compounds with a hit are over-represented: about 0.33% of the library has one in this group of screens. Unless noted, calls come from the whole dose curve; as a rule, active = well fitted curve in the direction sought with a large enough effect; inconclusive = small, poorly fitted or top-dose-only effect, or another doubt; inactive = no such curve, though single readings can be large; an effect the other way counts as inactive or inconclusive.

Cc1cc(Cl)ccc1OC(C)C(=O)Nc1cccc(S(=O)(=O)N2CCOCC2)c1 (centres undefined)	none (no result: PKM2 activator, S-ASM inh)
CN(C)c1ccc(CNC(=O)c2ccc(CNc3c(N4CCCCC4)c(=O)c3=O)cc2)cc1	none
Cc1ccc(NC(=O)c2n[nH]c(=O)c3ccccc23)cc1S(=O)(=O)N1CCOCC1	none (no result: PKM2 activator)
COc1ccc(CC(=O)Nc2ccc(S(=O)(=O)Nc3nccs3)cc2)cc1	PKM2 activator 14.1µM
O=C(O)C1CC(O)CN1S(=O)(=O)c1ccc2ccccc2c1 (centres undefined)	none (no result: PKM2 activator)
COc1ccccc1S(=O)(=O)Nc1ccc(S(=O)(=O)Nc2nccs2)cc1	none (no result: PKM2 activator)
NS(=O)(=O)c1ccc(NC(=O)CSc2ccccn2)cc1	PKM2 activator 28.2µM
Cc1ccc(C(=O)N2CCCCC2)cc1NC1=C(Cl)C(=O)N(Cc2ccccc2)C1=O	none (no result: PKM2 activator)
CC(=NO)c1ccc2c(c1)C(=NO)c1ccccc1-2	none (no result: PKM2 activator)
COc1ccc(NC(=O)N2CCCC2C(=O)NC23CC4CC(CC(C4)C2)C3)cc1 (centres undefined)	none (no result: PKM2 activator)
Cc1ccc(SCCC(=O)N2CCN(S(=O)(=O)c3ccccc3)CC2)cc1	none (no result: PKM2 activator)
Cn1c(=O)[nH]c(=O)c2c1nc(SCC(=O)O)n2Cc1ccccc1	none
CCOC(=O)[C@]12CCC=C1N(Cc1ccc(Cl)cc1Cl)C(=O)[C@H](CC(=O)NCc1cccc3ccccc13)C2	none (no result: PKM2 activator, S-ASM inh)
COCCN(C(=O)c1ccccc1Oc1ccccc1)c1c(N)n(CC(C)C)c(=O)[nH]c1=O	none (no result: PKM2 activator)
O=C(Cc1cccs1)N1CCN(S(=O)(=O)c2ccc(Br)cc2)CC1	PKM2 activator 3.16µM
CCCN1CC=C2C(C#N)=C(N)C(C#N)(C#N)C(c3cccc(OC)c3OC)C2C1 (centres undefined)	none
Cc1cc(S(=O)(=O)N2CCN=C2c2ccccc2)ccc1F	none
COc1ccccc1CNC(=O)c1cccc(NC(=O)c2ccccc2)c1	none
CCCCCCCCOC(=O)c1c(CSC(=N)N)n(C)c2cc(Br)c(OC(C)=O)cc12	S-ASM inh 31.6µM
CCOC(=O)c1c(-c2ccco2)csc1NC(=O)CSc1nnc(N)s1	PKM2 activator 12.6µM
O=c1[nH]c(=O)c2nc3c4ccccc4c4ccccc4c3nc2[nH]1	PKM2 activator 11.2µM
O=C1NCCOC(=O)[C@@H](Cc2ccc(F)cc2)CC/C=C/C[C@H]1CC(=O)N(CCO)Cc1ccccc1	none (no result: PKM2 activator)
O=C(/C(=N/N=C/c1ccc(O)c(O)c1)c1ccccc1)c1ccccc1	S-ASM inh inconclusive
CCn1c(N)c(C(=O)NCc2ccc3c(c2)OCO3)sc1=S	PKM2 activator 5.01µM
Cc1cc(C)cc(NC(=O)CCNC(=O)c2ccc([N+](=O)[O-])cc2)c1	none (no result: PKM2 activator)
CC12C(=O)N(Cc3ccccc3)C(=O)C1C1C=CC2C1 (centres undefined)	none
O=S(=O)(c1ccc2c(c1)OCCO2)N1CCN(S(=O)(=O)c2c(F)cc(F)cc2F)CC1	none (no result: PKM2 activator)
COc1ccc2cc(S(=O)(=O)c3ccccc3)c(=O)oc2c1	PKM2 activator 5.01µM
Cc1ccccc1NC(=O)c1ccc(C)c(S(=O)(=O)NCc2cccnc2)c1	none
O=C(Cc1ccccc1)Nc1ccc(NC(=O)c2ccco2)cc1	none
Nc1nc(SCC(=O)Nc2ccc([N+](=O)[O-])cc2Br)n[nH]1	PKM2 activator 3.16µM
CS(=O)(=O)N1CCN(C(=O)Cc2cccs2)CC1	none
CN(C)CCn1c(=S)[nH]c2ccccc2c1=O	none
COc1cccc(C=C(C#N)C(=O)c2ccccc2)c1	none (no result: PKM2 activator, S-ASM inh)
CCC(C)c1ccc(NC(=O)CC(C)=O)cc1 (centres undefined)	none
CC(C)(C)OC(=O)C[C@H]1C/C=C\C[C@@H](CC(=O)N(CCO)Cc2ccccc2)C(=O)N[C@@H](c2ccccc2)COC1=O	none (no result: PKM2 activator)
Cn1cnc2c(N/N=C/c3cccs3)ncnc21	none
O=C(CSc1ccccc1)N1CCN(S(=O)(=O)c2ccccc2)CC1	PKM2 activator 2.82µM
COc1ccc(C(=O)/C=C/C(=O)N(CC(=O)NC2CCCCC2)Cc2ccc(F)cc2)c(O)c1	PKM2 activator 7.94µM
N#C/C(=C/c1ccc(-c2ccc(S(N)(=O)=O)cc2)o1)C(=O)Nc1ccccc1	IL2 activator inconclusive
Cc1cc(C(=O)Nc2cc(Br)ccc2O)on1	none (no result: PKM2 activator)
O=C(COC(=O)c1cc(Br)ccc1O)NC12CC3CC(CC(C3)C1)C2	none (no result: PKM2 activator)
COc1cccc(C(=O)NCCN2C(=O)S/C(=C/c3cccs3)C2=O)c1OC	none
CCOC(=O)c1ccoc1CN1CCN(S(=O)(=O)c2ccc(C)c(C)c2)CC1	none (no result: PKM2 activator)
CCOC(=O)c1c(-c2ccc(C)o2)csc1NC(=O)CSc1nncs1	PKM2 activator 8.91µM
CCOC(=O)c1ccc(NC(=S)N(CCCN2CCCC2)Cc2cccs2)cc1	none
Cc1ccc(O)c(NC2=C(Cl)C(=O)N(Cc3ccccc3)C2=O)c1	PKM2 activator 8.91µM
COc1cccc(OC)c1OCc1cc(C2C3CCCC=C3C(C#N)=C(N)C2(C#N)C#N)c(C)cc1C (centres undefined)	PKM2 activator 4.47µM
CCOC(=O)c1c(-c2ccco2)csc1NC(=O)COC(=O)c1cnccn1	none (no result: PKM2 activator)
O=C(CSc1nc2ccc(Cl)cc2[nH]1)c1ccc2c(c1)OCO2	PKM2 activator 7.94µM
Cc1cc(C)c(NC(=O)c2ccccc2CCc2ccccc2)c(C)c1	none
CCn1c(Cl)c(C=O)s/c1=N\S(=O)(=O)c1ccccc1	PKM2 activator 16µM
COc1ccc(C2c3c(ncn(CCN4CCOCC4)c3=N)Oc3ccc4ccccc4c32)cc1OC (centres undefined)	PKM2 activator 20µM
Cc1cc(C)c2c(n1)sc1c(=O)n(Cc3ccccc3Cl)nnc12	none
COc1ccc(OC)c(NC(=O)C2C(C(=O)O)C3(Cl)C(Cl)=C(Cl)C2(Cl)C3(Cl)Cl)c1 (centres undefined)	none
COc1cc(NC(=O)c2cc(C(C)C)on2)c(OC)cc1Cl	none
CC(C)C(NC(=O)CN(c1ccc2c(c1)OCCO2)S(=O)(=O)c1ccccc1)C(C)C	none (no result: PKM2 activator)
COc1ccc(S(=O)(=O)NCC(=O)N(CC(=O)NC(C)(C)C)Cc2cccs2)cc1	none
O=C1CCCN1CCCN1C(=O)N[C@@H](Cc2ccccc2)C1=O	none
COc1ccc2c(c1)c1ncn(Cc3ccc(F)cc3)c(=O)c1n2C	none
Cn1c2cc(C#N)sc2c2cnn(Cc3ccc(F)cc3)c(=O)c21	none (no result: PKM2 activator)
Cc1nc(SCC(=O)c2ccccc2)c(C#N)c(-c2ccco2)c1C(=O)NCc1ccco1	PKM2 activator 25.1µM
COc1ccc(C(=O)N(Cc2ccco2)Cc2cccs2)c(O)c1	none
Cc1c(C(=O)NCc2ccc3c(c2)OCCO3)sc(=O)n1Cc1ccc2c(c1)OCO2	none (no result: PKM2 activator, S-ASM inh)
Cc1csc(SCC(=O)N2CCN(S(=O)(=O)c3ccc(Cl)cc3)CC2)n1	PKM2 activator inconclusive
CCc1ccc(C(=O)Nc2ccc3c(c2)n(C)c(=O)n3C)cc1	none
Cc1ccc(S(=O)(=O)N2CCN(C(=O)CSc3ccc(F)cc3)CC2)cc1	PKM2 activator 12.6µM
O=C(NC(c1ccc2c(c1)OCO2)c1ccccn1)C1CCN(CCOc2ccc(Cl)cc2Cl)CC1 (centres undefined)	none (no result: PKM2 activator, S-ASM inh)
CCOC(=O)c1c(-c2ccc(C)o2)csc1NC(=O)CN1CCN(CC)CC1	PKM2 activator inconclusive
COc1ccc(N2C(=O)[C@@H]3[C@H](C2=O)[C@H]2C=CC=NN2[C@@H]3C(=O)Nc2ccc(Cl)cc2)cc1	PKM2 activator 8.91µM
O=C(NCC(c1ccco1)N1CCCC1)c1ccc(S(=O)(=O)Nc2ccc(F)cc2)cc1 (centres undefined)	none (no result: PKM2 activator)
COc1ccc(S(=O)(=O)Nc2ccc(S(=O)(=O)Nc3nccs3)cc2)cc1	PKM2 activator 12.6µM

Screening results: PubChem, National Center for Advancing Translational Sciences (NCATS)
